{"source": "PubChem BioAssay AID1626", "about": "(SRMLSC, 2009)", "note": "The whole screen tested about 220,000 compounds, of which about 2,000 (0.91%) were called active. Not shown: some 2% with an inconclusive outcome. No stated cut-off is given here; in the data, inconclusive means inhibition above about 80% without an active follow-up result; inactive means below that; test concentration not stated here. Only a sample is shown. Entries with a potency or affinity are not part of this list.", "data": [{"test": "M. tuberculosis H37Rv growth inhibitors, H37Rv strain (AID 1626);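 further: bacteria incubated seven days before Alamar blue readout; 0% = bacteria only wells and 100% = bacteria with antibiotic wells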", "details": "stronger effect = higher value, concentration not given here", "values": [{"compound": "Cc1ccc(-c2nn(-c3ccccc3)cc2/C=C/C(=O)OCC(=O)NC2CC2)o1", "inhibition": "6.54% (inactive)"}, {"compound": "Cc1cc(C)n(-c2ccc(C(=O)Nc3cccnc3Cl)cc2)n1", "inhibition": "-2.86% (inactive)"}, {"compound": "CS(=O)(=O)N1CCc2cc(NC(=O)c3ccc(Cl)cc3Cl)ccc21", "inhibition": "-3.19% (inactive)"}, {"compound": "COc1ccc(/C=N/NC(=O)C2C3CCCCC32)cc1OC", "note": "(stereo not given)", "inhibition": "1.66% (inactive)"}, {"compound": "CCOc1ccc(Br)cc1S(=O)(=O)Nc1ccc(C(=O)Nc2ccc(C)cc2)cc1", "inhibition": "1.51% (inactive)"}, {"compound": "CN1C(C(=O)NCC2CC2)CC2Cn3c(nc4cc5ccccc5cc43)C21", "note": "(stereo not given)", "inhibition": "-9.29% (inactive)"}, {"compound": "COc1ccccc1NC(C#N)c1ccccc1OCc1ccccc1", "note": "(stereo not given)", "inhibition": "5.14% (inactive)"}, {"compound": "N#CC(Nc1ccccc1)c1ccccc1OCc1ccccc1", "note": "(stereo not given)", "inhibition": "5.52% (inactive)"}, {"compound": "CC(=O)n1c2ccccc2c2c1c1ccccc1n2C", "inhibition": "6.42% (inactive)"}, {"compound": "CC(C)OC(=O)CC1C(=O)NCCN1C(=S)NC(=O)c1ccccc1", "note": "(stereo not given)", "inhibition": "3.87% (inactive)"}, {"compound": "Cc1ccc(C)n1-c1ccc(N2CCOCC2)c(Br)c1", "inhibition": "4.43% (inactive)"}, {"compound": "COC(=O)c1ccc(C(=O)OC)c(NC(=O)CN2CCN(c3ccc(OC)cc3)CC2)c1", "inhibition": "13.8% (inactive)"}, {"compound": "COC(=O)c1ccc(C(=O)OC)c(NC(=O)CN2CCN(c3ccccc3OC)CC2)c1", "inhibition": "72.2% (inactive)"}, {"compound": "O=C1OCc2cc(N=Nc3c(O)[nH]c(=O)[nH]c3=O)ccc21", "inhibition": "-9.19% (inactive)"}, {"compound": "COc1c(/C=N/NS(=O)(=O)c2ccc(C)cc2)c(CCN(C)C(C)=O)cc2c1OCO2", "inhibition": "-0.76% (inactive)"}, {"compound": "CCn1c(SCC(=O)c2cccs2)nnc1-c1ccco1", "inhibition": "-18.1% (inactive)"}, {"compound": "Nc1nc(Nc2ccc(Cl)cc2)nc(NCc2ccco2)c1[N+](=O)[O-]", "inhibition": "18.8% (inactive)"}, {"compound": "Cc1cccc(Nc2nc(N)c([N+](=O)[O-])c(NCc3ccco3)n2)c1", "inhibition": "22.5% (inactive)"}, {"compound": "Cc1nn(C)c2c(=O)c(=O)c2n(C)[nH]1", "inhibition": "-3.16% (inactive)"}, {"compound": "CC(C)CCNC(=O)c1onc(CSc2ccccc2)c1C(=O)NCCC(C)C", "inhibition": "19% (inactive)"}, {"compound": "CCn1c(COc2ccc(C)cc2)nnc1SCC(=O)NNC(=O)c1ccc(OC)cc1", "inhibition": "4.68% (inactive)"}, {"compound": "S=c1[nH]nc(-c2cccnc2)n1/N=C/c1ccccc1", "inhibition": "-12.5% (inactive)"}, {"compound": "CCN1CCN(Cc2ccc(NC(=O)c3cc(NC(=O)c4ccc5n[nH]nc5c4)cc(OC)c3)cc2C(F)(F)F)CC1", "inhibition": "-1.88% (inactive)"}, {"compound": "CCN1CCN(Cc2ccc(NC(=O)c3cc(NC(=O)N4CCNC4=O)cc(OC)c3)cc2C(F)(F)F)CC1", "inhibition": "-1.27% (inactive)"}, {"compound": "CCN1CCN(Cc2ccc(NC(=O)c3cc(NC(=O)c4nccnc4N)cc(OC)c3)cc2C(F)(F)F)CC1", "inhibition": "6.4% (inactive)"}, {"compound": "CCN1CCN(Cc2ccc(NC(=O)c3ccc(C)c(NC(=O)c4ccnnc4)c3)cc2C(F)(F)F)CC1", "inhibition": "-3.04% (inactive)"}, {"compound": "CCN1CCN(Cc2ccc(NC(=O)c3ccc(C)c(NC(=O)c4ccc5n[nH]nc5c4)c3)cc2C(F)(F)F)CC1", "inhibition": "-11% (inactive)"}, {"compound": "CCN1CCN(Cc2ccc(NC(=O)c3cc(NC(=O)c4ccno4)cc(OC)c3)cc2C(F)(F)F)CC1", "inhibition": "14.6% (inactive)"}, {"compound": "Cc1cc(C)cc(NC(=O)CN2C(=O)NC(C)(c3ccccc3)C2=O)c1", "note": "(stereo not given)", "inhibition": "1.34% (inactive)"}, {"compound": "COc1ccc(-c2nn(-c3ccccc3)cc2/C=C2/SC(=S)N(Cc3ccco3)C2=O)c(C)c1", "inhibition": "-0.21% (inactive)"}, {"compound": "Cc1sc(NC(=O)c2ccccc2F)c(CN2CCCCC2)c1C", "inhibition": "7.51% (inactive)"}, {"compound": "CCOc1ncccc1C(=O)OCC(=O)c1ccccc1", "inhibition": "-3.62% (inactive)"}, {"compound": "COc1ccc(CNC(=O)COC(=O)C2=COCCO2)cc1", "inhibition": "46.3% (inactive)"}, {"compound": "CCN(CC(=O)Nc1ccc(NC(C)=O)cc1)CC(=O)Nc1ccccc1C(=O)c1ccccc1", "inhibition": "2.54% (inactive)"}, {"compound": "CC(=O)c1ccn(S(=O)(=O)c2ccccc2)c1", "inhibition": "4.75% (inactive)"}, {"compound": "CC1(C)Cc2c(cnn2-c2ccccc2)-c2c1c1ccccc1n2CC(O)CBr", "note": "(stereo not given)", "inhibition": "8.54% (inactive)"}, {"compound": "CC1(C)Cc2c(cnn2-c2ccccc2)-c2c1c1ccccc1n2CC(O)CCl", "note": "(stereo not given)", "inhibition": "2.97% (inactive)"}, {"compound": "O=C(Nc1ccc(Cl)cn1)c1ccc(-c2ccc(Cl)c(Cl)c2)o1", "inhibition": "9.55% (inactive)"}, {"compound": "COc1cc2nc(-c3ccccc3)nc(N3CCCC3)c2cc1OC", "inhibition": "7.03% (inactive)"}, {"compound": "COc1cc2nc(Cl)nc(N3CCCCC3)c2cc1OC", "inhibition": "1.6% (inactive)"}, {"compound": "O=c1c2ccccc2nc(SCc2ccncc2)n1CC1CCCO1", "note": "(stereo not given)", "inhibition": "4.12% (inactive)"}, {"compound": "CSc1ccccc1NC(=O)Nc1ccc(F)c(Cl)c1", "inhibition": "1.15% (inactive)"}, {"compound": "O=C(Nc1ccccc1)Nc1csc2ccccc12", "inhibition": "14.7% (inactive)"}, {"compound": "O=C(Nc1ccc(F)cc1F)Nc1ccc(F)cc1F", "inhibition": "-3.43% (inactive)"}, {"compound": "O=C(Nc1ccc(F)cc1)Nc1csc2ccccc12", "inhibition": "57.9% (inactive)"}, {"compound": "CCc1ccc(C2C3=C(CC(C)(C)CC3=O)OC3=C2C(=O)CC(C)(C)C3)cc1", "inhibition": "-1.37% (inactive)"}, {"compound": "O=c1[nH]c(/C=C\\c2cccnc2)c([N+](=O)[O-])c(=O)[nH]1", "inhibition": "-10.6% (inactive)"}, {"compound": "C/C=C/C(=O)OCC(=O)Nc1nc2ccc(C)cc2s1", "inhibition": "-7.77% (inactive)"}, {"compound": "COc1cccc(C(=O)NNC(=O)C2CC(C)=C(C)CC2C(=O)O)c1", "note": "(stereo not given)", "inhibition": "-6.84% (inactive)"}, {"compound": "O=C(NC1CCSC1=O)c1ccc(Oc2ccc(F)cc2)nc1", "note": "(stereo not given)", "inhibition": "0.17% (inactive)"}, {"compound": "CCCn1nc2cc(C(=O)NCC34CC5CC(CC(C5)C3)C4)ccc2c1OCC", "inhibition": "5.26% (inactive)"}, {"compound": "COc1ccc(Br)cc1CNC(=O)C1CCN(S(=O)(=O)N2CCCC2)CC1", "inhibition": "-4.95% (inactive)"}, {"compound": "COc1ccccc1N=Nc1[nH]c2ccc(C)cc2c1O", "inhibition": "9.9% (inactive)"}, {"compound": "Cc1ccc(NCc2ccc(O)c3ncccc23)cc1C", "inhibition": "9.65% (inactive)"}, {"compound": "Cc1ccc(S(=O)(=O)Nc2ccc(O)c3ncccc23)cc1", "inhibition": "-2.86% (inactive)"}, {"compound": "Cc1ccccc1NCc1ccc(O)c2ncccc12", "inhibition": "5.07% (inactive)"}, {"compound": "Cc1cccnc1NCc1ccc(O)c2ncccc12", "inhibition": "-8.13% (inactive)"}, {"compound": "CCS(=O)(=O)c1ccc(N=Nc2ccc(O)c3ncccc23)c(OC)c1", "inhibition": "-3.16% (inactive)"}, {"compound": "CCS(=O)(=O)c1ccc(OC)c(N=Nc2ccc(O)c3ncccc23)c1", "inhibition": "4.79% (inactive)"}, {"compound": "Oc1ccc(N=Nc2ccc3c(c2)OCCO3)c2ncccc12", "inhibition": "41% (inactive)"}]}]}
